Measured values published in the supplement of paper PMC10646978.
± gives the standard deviation.

What was measured:
Conditions in all cases: modulator concentration 10 µM
[1] = tested on: RAW-Dual (murine macrophage reporter line); assay: NF-kB reporter (SEAP) activity fold change vs agonist alone; higher = enhanced NF-kB activity
How it was run: (§1)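 RAW-Dual murine macrophage reporter cells were plated at 50 000 per well in 384-well plates, pin-transferred compound to 10 μM final, and pre-incubated for 1 hour at 37 °C before a PRR agonist was added and the cells incubated overnight. NF-κB activity was read from supernatant SEAP with QUANTI-Blue at 620 nm absorbance, and IRF activity from Lucia luciferase with QUANTI-Luc by luminescence. Each signal was expressed as fold change by dividing by the mean agonist-only control on the same plate. Two replicate plates were averaged, with errors obtained by propagation.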

[2] = tested on: RAW-Dual (murine macrophage reporter line); assay: IRF reporter (Lucia luciferase) activity fold change vs agonist alone; higher = enhanced IRF activity
How it was run: as §1

[3] = tested on: RAW-Dual (murine macrophage reporter line); assay: viability score (confluency relative to resting cells, overnight) (fraction); higher = more viable, active = viable (0.7 or more)
How it was run: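 Confluency was the readout: RAW-Dual macrophages were imaged with IncuCyte after an overnight exposure to compound at 10 μM final. IncuCyte software produced two masks over all imaged wells. The viability score expresses confluency against resting cells, and both masks had to exceed 70% of resting cells for a compound to meet the cutoff.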

[4] = agonist: CpG ODN 1826 0.5 ug/mL

SMILES	NF-kB reporter [1, 4]	NF-kB reporter ([1]; agonist: LPS 0.1 ug/mL)	NF-kB reporter ([1]; agonist: MPLA […])	IRF reporter ([2]; agonist: 3'3'-cGAMP 10 ug/mL)	IRF reporter ([2]; agonist: LPS 0.1 ug/mL)	IRF reporter ([2]; agonist: MPLA […])	viability score [3]
COc1ccc(C(=O)OCCCN2C(=O)c3ccccc3C2=O)cc1	0.926 ± 0.15	0.986 ± 0.093	0.916 ± 0.071	0.967 ± 0.036	1.26 ± 0.13	1.41 ± 0.2	1 (active)
CC1CCN(c2ccc(-c3ccc(NC(=O)c4ccc5ncsc5c4)cc3)nn2)CC1	0.914 ± 0.039	0.98 ± 0.078	1.02 ± 0.057	0.967 ± 0.045	1.09 ± 0.12	1.17 ± 0.23	0.986 (active)
COc1cccc2c1C(=O)c1c(O)c3c(c(O)c1C2=O)C[C@@](O)(C(=O)CO)C[C@@H]3O[C@H]1C[C@H](N)[C@H](O)[C@H](C)O1.Cl	0.0942 ± 0.012	0.0784 ± 0.0047	0.178 ± 0.036	0.101 ± 0.014	0.0915 ± 0.01	0.127 ± 0.024	0.372 (inactive)
CCCC(CCC)C(=O)O	1.05 ± 0.099	1.01 ± 0.16	0.99 ± 0.045	0.957 ± 0.079	0.965 ± 0.032	0.897 ± 0.094	0.992 (active)
CC(C)=CCC/C(C)=C/CC/C(C)=C/CSc1ccccc1C(=O)O	1.32 ± 0.071	0.929 ± 0.074	2.18 ± 0.19	0.18 ± 0.011	0.52 ± 0.084	0.721 ± 0.16	0.902 (active)
Cc1ccc(Sc2ccccc2N2CCNCC2)c(C)c1	0.415 ± 0.1	1.22 ± 0.065	2.11 ± 0.33	0.462 ± 0.015	2.25 ± 0.3	2.42 ± 0.23	0.622 (inactive)
CN(C)CCOC(C)(c1ccccc1)c1ccccn1.O=C(O)CCC(=O)O (stereo unspecified)	0.876 ± 0.12	1.25 ± 0.39	0.954 ± 0.067	0.862 ± 0.029	1.41 ± 0.33	1.16 ± 0.15	1 (active)
C#CCCCCCCCCCCCC(O)CC(O)COC(C)=O (stereo unspecified)	1.1 ± 0.34	1.06 ± 0.055	1.13 ± 0.083	0.832 ± 0.11	1.17 ± 0.19	1.41 ± 0.19	1 (active)
CC(C(=O)O)c1ccc2c(c1)Cc1cccnc1O2 (stereo unspecified)	1.29 ± 0.17	1.41 ± 0.38	1.1 ± 0.1	0.966 ± 0.03	1.55 ± 0.28	1.15 ± 0.14	0.985 (active)
CCN(CC)CCNC(=O)c1ccc(N)cc1.Cl	0.962 ± 0.14	0.935 ± 0.4	0.887 ± 0.052	0.952 ± 0.029	1.29 ± 0.3	1.29 ± 0.097	0.993 (active)
Cc1nc(Nc2ncc(C(=O)Nc3c(C)cccc3Cl)s2)cc(N2CCN(CCO)CC2)n1.Cl	0.802 ± 0.035	1.01 ± 0.12	1.06 ± 0.067	0.976 ± 0.048	1.22 ± 0.28	1.34 ± 0.45	1 (active)
Br.C=CCn1c(=N)n(CC(=O)c2cccc([N+](=O)[O-])c2)c2ccccc21	0.571 ± 0.058	0.997 ± 0.057	0.905 ± 0.062	1.13 ± 0.064	1.16 ± 0.099	0.973 ± 0.2	1.01 (active)
Cc1cnc(NC(=O)C2=C(O)c3ccccc3S(=O)(=O)N2C)s1	1.24 ± 0.18	1.06 ± 0.41	0.953 ± 0.066	0.927 ± 0.036	1.15 ± 0.29	0.987 ± 0.089	1.01 (active)
